Tests used:
Experiment in all cases: PBM binding z-score (relative to random genomic background probes); higher = stronger binding; sequences stand for … in GC…GCGATTGACAGCGTAGAATGAAGG
[1] = system: FXR:RXRa (NR concentration 270 nM, RXRa partner concentration 90 nM)
Procedure, shortened: (§1)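 Binding z-scores take random background probes as their reference. They come from custom Agilent 4×180K protein-binding microarrays incubated 1 h with ligand-free nuclear receptor dimers, with antibodies against each partner (one per run) detecting binding. Scanned fluorescence was regression-normalized.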

[2] = system: LXRa:RXRa (NR concentration 270 nM, RXRa partner concentration 90 nM)
Procedure, shortened: as §1

[3] = system: LXRa homodimer (NR concentration 270 nM)
Procedure, shortened: as §1

[4] = system: LXRb:RXRa (NR concentration 270 nM, RXRa partner concentration 90 nM)
Procedure, shortened: as §1

[5] = system: LXRb homodimer (NR concentration 270 nM)
Procedure, shortened: as §1

[6] = system: PPARa:RXRa (NR concentration 270 nM, RXRa partner concentration 90 nM)
Procedure, shortened: as §1

[7] = system: PPARg:RXRa (NR concentration 180 nM, RXRa partner concentration 90 nM)
Procedure, shortened: as §1

[8] = system: PPARg:RXRa 270nM:90nM, anti-RXR (NR concentration 270 nM, RXRa partner concentration 90 nM)
Procedure, shortened: as §1

[9] = system: PPARg:RXRa 30nM:10nM, anti-RXR (NR concentration 30 nM, RXRa partner concentration 10 nM)
Procedure, shortened: as §1

[10] = system: PPARg:RXRa 90nM:30nM, anti-RXR (NR concentration 90 nM, RXRa partner concentration 30 nM)
Procedure, shortened: as §1

[11] = system: PPARg:RXRa DBDmut IVT, anti-RXR (DBD mutation: RXRa K156A/R161A, NR concentration 270 nM, RXRa partner concentration 90 nM)
Procedure, shortened: as §1

[12] = system: PPARg:RXRa IVT, anti-PPARg (NR concentration 270 nM, RXRa partner concentration 90 nM)
Procedure, shortened: as §1

[13] = system: PPARg DBDmut:RXRa IVT, anti-PPARg (DBD mutation: PPARg1 K132A/R137A, NR concentration 270 nM, RXRa partner concentration 90 nM)
Procedure, shortened: as §1

[14] = system: PPARg DBDmut IVT, anti-PPARg (DBD mutation: PPARg1 K132A/R137A, NR concentration 270 nM)
Procedure, shortened: as §1

[15] = system: PPARg homodimer (NR concentration 180 nM)
Procedure, shortened: as §1

[16] = system: PXR:RXRa (NR concentration 270 nM, RXRa partner concentration 90 nM)
Procedure, shortened: as §1

[17] = system: PXR homodimer (NR concentration 270 nM)
Procedure, shortened: as §1

[18] = system: RARa:RXR (NR concentration 270 nM, RXRa partner concentration 90 nM)
Procedure, shortened: as §1

[19] = system: RARa homodimer (NR concentration 270 nM)
Procedure, shortened: as §1

[20] = system: RARb:RXRa (NR concentration 270 nM, RXRa partner concentration 90 nM)
Procedure, shortened: as §1

Sequence	PBM binding z-score [1]	PBM binding z-score [2]	PBM binding z-score [3]	PBM binding z-score [4]	PBM binding z-score [5]	PBM binding z-score [6]	PBM binding z-score [7]	PBM binding z-score [8]	PBM binding z-score [9]	PBM binding z-score [10]	PBM binding z-score [11]	PBM binding z-score [12]	PBM binding z-score [13]	PBM binding z-score [14]	PBM binding z-score [15]	PBM binding z-score [16]	PBM binding z-score [17]	PBM binding z-score [18]	PBM binding z-score [19]	PBM binding z-score [20]
CCAGACAGGTGAAAGTTAACTCAGTCTGGTACGC	-0.0765	0.237	-0.419	0.191	-0.617	2.21	2.62	4.15	1.99	3.83	1.64	1.56	-0.637	-0.25	0.325	0.141	-0.35	0.616	-0.352	1.04
GCGACTGGGGCATCAGCAAGTTACCATAACTTAA	-0.358	-0.587	-0.708	0.105	-0.805	0.514	0.866	1.08	-0.463	0.387	3.88	2.87	-1.33	-0.593	-0.528	-0.359	-0.789	-0.454	-0.707	0.453
TTACCAAGGTGAGCTGAGGTGGTTGATCCAACTC	-0.284	-0.505	-0.878	-0.761	-1.22	0.275	-0.0433	0.188	-0.313	0.186	0.594	1.48	-0.51	-0.991	-0.428	0.478	-0.709	1.53	-0.848	0.757
TCTGCTAGGTCAGTTGGTCAGCCAACGAGCTGCC	0.772	0.762	-0.677	0.196	-0.0137	1.52	0.643	1.9	1.52	1.51	2.34	2.92	2.07	0.334	0.252	0.152	-0.764	0.399	-1.63	3.3
CCTATTAGTTTACCATAAGGGCAACCGAAGCTCG	0.454	0.693	0.603	0.679	0.527	0.641	0.273	0.684	0.33	0.455	0.246	0.459	0.256	1.25	1.47	0.681	1.08	0.819	1.51	1.6
TCTGCTAGGTCAGTTGGTCAGGTAACGAGCTGCC	1.03	0.456	-0.298	0.248	0.236	1.48	0.452	1.74	1.15	1.3	2.56	3.24	0.0917	0.385	0.478	0.0993	-0.744	0.735	-0.871	3.3
ATCGAAGGGTCGAGGTGAGTATAGAGAAAGGGAA	1.41	1.24	0.0219	1.19	0.389	2.62	1.49	1.28	0.548	0.905	-0.0932	1.19	0.848	0.0579	1.27	1.26	0.308	1.74	1.01	2.51
GGAACCAGGGCAAGTTGATAGCAGAGTTTGATGG	1.5	0.969	0.225	0.866	0.488	1.54	1.17	0.853	-0.119	0.257	4.63	3.75	0.246	1.22	1.02	0.554	0.742	0.217	0.68	2.26
ATCGAAAGGTAGAGGTGAGTATAGAGAAAGGGAA	0.781	0.589	0.209	0.313	0.482	0.942	1	0.958	0.813	0.82	-0.16	0.688	0.622	0.766	0.946	0.265	0.595	0.402	0.765	1.28
GGAACGAGGGCCTTCGAGTTGATAGCATGGCGAT	-0.344	-0.805	-0.648	-0.91	-1.22	-0.579	0.209	-0.359	-0.539	-0.758	0.104	-0.566	-0.653	-1.28	-1.03	-0.313	-0.534	-0.659	-0.765	-0.306
TCATATAGGTAAATGCTAGTTGAAAGTCCGATCT	0.79	0.719	0.081	0.689	-0.0232	1.09	0.625	1.79	3.76	2.81	4.01	2.25	1.08	1.1	0.913	0.488	0.757	0.405	1.01	0.37
CCTATTGGGCCAAAGGTCATTGATTCCAATGCTC	4.7	5.15	4.17	4.72	1.02	5.83	11.8	9.98	10.5	12.1	4.3	6.28	-0.0108	0.0368	4.43	5.28	2.34	6.32	1.8	4.42
CGAACTAGGTGAGAACAGGACAGTGAAGGATGAT	-0.071	-0.292	-0.107	-0.534	-0.796	1.57	2.76	2.11	0.836	1.12	6.37	5.97	0.979	0.431	0.246	0.0752	0.241	0.486	0.275	0.285
AATACAGGGTCATCGTAGACCAGAGTACGCACAG	7.48	5.86	2.19	4.4	1.2	5.84	6.79	6.17	2.73	4.84	3.19	4.37	1.62	0.874	2.94	4.27	0.967	5.09	1.49	4.3
CCTACTGGGCCAACAGGTCATTGATATCAACGTT	1.42	1.52	1.37	1.98	-0.204	3.21	4.01	4.41	2.65	4.24	4.64	4.84	0.0699	0.305	1.23	1.92	0.325	2.13	-0.373	2.12
AGAACGAGGGCAATGAGTTGATGGCACGGGTGGC	0.145	0.254	-0.585	-0.493	-0.436	1.25	1.29	0.598	-0.239	0.238	3.36	2.88	1.3	-0.157	-0.0227	1.19	3.75	0.0282	-0.254	1.99
GCTCGGATGACAAGGTCAGAGCTTTGTCCGTAGA	0.982	1.15	-0.396	0.805	-1.32	1.93	0.116	0.444	-0.707	-0.161	0.0806	0.0489	-1.27	-1.25	0.624	1.51	-0.626	2.09	-1.1	2.61
GCGACTGGGGCGAAGCAGGTTACCATAAGGTTGG	-0.35	-0.539	-0.81	-0.315	-1.13	0.234	0.378	-0.549	-0.972	-0.732	0.93	0.737	-1.9	-1.09	-0.411	-0.249	-0.709	-0.0547	-0.898	0.235
TCTCGGAGGACAGGAAAGGTCAGAGCTCGACATC	2.63	3.06	1.44	2.83	-0.216	3.23	0.566	2.15	2.51	1.96	1.51	0.852	-0.54	-0.498	2.25	3.36	0.759	3.62	0.692	3.9
GTGACTGGGGCAAAGCAGGTTACCATAAGGTTGG	0.845	0.956	0.27	0.924	-0.272	2.5	2.32	2.83	0.397	1.36	4.87	5.02	1.15	0.645	0.994	0.926	-0.0315	1.99	-0.0502	1.14
CATCGGAGGACAGAAGGTCAGAGCTGTCCGCTTT	1.15	1.44	0.265	0.77	-0.44	1.8	0.369	1.27	-0.542	0.627	-0.292	0.418	-0.481	-1.29	0.568	1.12	-0.438	1.86	-0.23	2.86
TCTAGTTGGGCACGGAGGTCACACACGACGGGTA	2.68	2.91	1.6	2.66	0.446	3.52	2.82	3.41	2.73	2.96	1.69	2.93	1.02	-0.0176	2.73	3.91	0.835	4.24	0.793	3.36
AGCATGAGGTTATACGTAGATCAGGGAAGAAAGT	1.93	1.8	0.246	1.47	0.257	2.43	0.933	0.729	0.259	0.586	0.656	0.149	0.86	0.438	0.658	0.995	0.948	1.38	0.699	1.46
CAAACTAGGTCACCGGAAGGTCAATGTCCGCATG	5.97	5.52	3.83	4.64	1.09	6.05	9.44	7.81	5.6	7.57	8.58	8.99	1.98	1.35	6.39	5.65	1.15	6.94	1.41	5.25
TGACCAAGGTGAGCTGAGGTCGTTGATCCAACTC	0.866	1.01	-0.752	0.289	-1.36	1.62	0.26	0.767	-0.66	0.279	0.169	1.43	0.123	-1.59	-0.0589	4.67	0.0412	1.84	-0.758	1.69
AGAATGAGGTTACCTAAGATCAGGGAAACGCTTG	1.57	6.42	-0.328	3.4	-0.272	3.36	2.39	2.16	0.68	1.55	2.92	2.93	1.22	0.151	1.06	1.67	0.241	2.62	-0.231	1.95
GCTGCTAGGTCAGATTGGTCAGCTAACGGGTACG	1.36	0.957	-0.166	0.562	-0.238	1.68	0.672	0.718	-0.273	0.427	2.72	2.3	-0.411	-0.686	0.271	0.33	-0.223	0.855	-0.468	3.27
CGAAGGAGGGCATGAGTTGATAGCAAATGCCGAT	-0.0276	-0.0888	-0.504	-0.073	-0.785	0.988	1.13	1.1	0.326	0.97	2.57	2.1	0.0677	-0.445	0.352	0.02	-0.165	0.152	-0.898	1.53

From the supplement of paper PMC6555819
